# Experimental data: ChEMBL document CHEMBL3433997, “St. Jude Leishmania screening dataset” (2016)
# Tests used:
# Type in all cases: functional
# [1] = molecular target: Solute carrier family 2, facilitated glucose transporter member 1 (Homo sapiens) (UniProt P11166); test: ST_JUDE_LEISH: Cytotoxicity at 2uM final concentration against transgenic Leishmania Mexicana promastigotes LmGLUT1 that are glucose transport deficient and complemented with the human glucose transporter GLUT1. Activity is measured by DNA content using SYBR green in vitro
# Sequence of Solute carrier family 2, facilitated glucose transporter member 1 (Homo sapiens) (P11166 whole entry): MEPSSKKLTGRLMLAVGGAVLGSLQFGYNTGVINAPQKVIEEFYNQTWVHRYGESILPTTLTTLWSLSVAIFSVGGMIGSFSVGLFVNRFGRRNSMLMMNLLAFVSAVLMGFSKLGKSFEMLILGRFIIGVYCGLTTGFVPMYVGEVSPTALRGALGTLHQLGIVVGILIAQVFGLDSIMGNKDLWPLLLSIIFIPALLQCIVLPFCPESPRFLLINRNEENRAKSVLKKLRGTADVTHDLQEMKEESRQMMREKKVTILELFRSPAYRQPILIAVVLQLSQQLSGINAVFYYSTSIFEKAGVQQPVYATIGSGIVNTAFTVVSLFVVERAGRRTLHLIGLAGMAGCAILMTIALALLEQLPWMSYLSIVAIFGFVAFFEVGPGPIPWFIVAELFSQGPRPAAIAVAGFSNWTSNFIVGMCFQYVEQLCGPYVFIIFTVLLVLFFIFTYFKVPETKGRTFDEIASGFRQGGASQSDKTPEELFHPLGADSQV
# [2] = molecular target: Hexose transporter 1 (Plasmodium falciparum) (UniProt O97467); test: ST_JUDE_LEISH: Cytotoxicity at 2uM final concentration against transgenic Leishmania Mexicana promastigotes LmPfHT that are glucose transport deficient and complemented with the Plasmodium falciparum hexose transporter. Activity is measured by DNA content using SYBR green in vitro
# [3] = molecular target: Glucose transporter (Leishmania mexicana) (UniProt O61059); test: ST_JUDE_LEISH: Cytotoxicity at 2uM final concentration against transgenic Leishmania Mexicana promastigotes LmGT2 that are glucose transport deficient and complemented with the L. Mexicana glucose transporter 2. Activity is measured by DNA content using SYBR green in vitro
Structure (SMILES),inhibition [1],inhibition [2],inhibition [3]
CN1CCN(Cc2ccc(-c3cccc(-c4nc5ccccc5[nH]4)c3)cc2)CC1,1.13%,0.78%,-2.4%
CN1CCC(NCc2cccc(-c3nn(C)c4nc(NC5CCCC5)ncc34)c2)CC1,2.78%,1.84%,3.81%
Cc1ccc(Cc2c(C)nc3nc(N)nc(N)c3c2C)cc1,69.9%,73.4%,54.4%
CC(=O)Nc1ccc(Nc2c3ccccc3nc3ccccc23)cc1,8.17%,7.37%,0.02%
CCc1ccc(NC(=O)C=NNC(=N)N)cc1,1.51%,1.46%,1.17%
FC(F)(F)c1cccc(CNC2CCN(CC3CCCCC3)CC2)c1,5.19%,4.53%,3.27%
COc1ccccc1-c1sccc1C(=O)NC1(c2cc(Cl)cc(Cl)c2)CCCC1,1.22%,0.95%,4.85%
FC(F)(F)c1ccc2[nH]c(-c3ccc(-c4ccc(CNCc5ccccc5)cc4)cc3)nc2c1,8.83%,6.65%,6.47%
CCCCCCCCCCNCC(O)c1ccc(O)c(C(=O)OC)c1 (stereo not given),-0.21%,1.42%,0.52%
CN1CCN(CCCN(Cc2ccc(-c3cccc(CNCc4ccc5c(c4)OCO5)c3)cc2)C(=O)Nc2ccccc2)CC1,4.2%,4.92%,4.03%
CCCCN1CCN(CCCNc2c3ccccc3nc3ccccc23)CC1,68%,80%,55.3%
CC[C@H](C)CNC(=O)c1cncc(-c2cccc(CNC3Cc4ccccc4C3)c2)c1,-0.1%,0.31%,-1.15%
CN1C(=O)C(=NN=C(S)N2CCOCC2)c2ccccc21,23.4%,63.9%,12.7%
NC(=O)COc1c(C2CCN(CCN3CCC(CNC(=O)c4ccc(-c5ccc(C(F)(F)F)cc5)cc4)CC3)CC2)ccc2c1CCCC2,4.85%,4.29%,3.32%
O=C(Nc1cccc(Cl)c1Cl)Nc1ccnc2ccccc12,7.59%,7.42%,5.95%
COc1ccc(CNCc2ccc(F)cc2)cc1-c1ccc(OC)c(S(=O)(=O)NCCN2CCCC2)c1,5.21%,6.27%,4.28%
N=C(N)NN=Cc1cc([N+](=O)[O-])ccc1Sc1ccccc1CO,1.08%,1.61%,0.68%
COc1cc(NC(=O)c2ccc(-c3ccc(C(C)=O)cc3)s2)ccc1OCCN1CCCC1,0.3%,-0.14%,1.4%

Structure (SMILES),inhibition [1],inhibition [2],inhibition [3]
CCCCCCc1cc(Oc2c(I)cc(C[C@H](N)C(=O)O)cc2I)ccc1O,0.33%,1.79%,-0.38%
CC(C)n1ncc2c(C(=O)N3CCCCCC3)cc(-c3ccccc3)nc21,-0.35%,-0.92%,-5.3%
O=C(Nc1ccccc1)N(Cc1ccc(-c2cccc(CNC3CCCC3)c2)cc1)C1CCN(Cc2ccccc2)CC1,0.97%,1.4%,1.42%
c1ccc(C(c2ccccc2)N2CCN(C(c3cccnc3)c3nnnn3C3CCCC3)CC2)cc1 (stereo not given),4.64%,-0.82%,-1.23%
COc1ccccc1N1CCN(Cc2cc(C(C)C)c(C)cc2O)CC1,3.59%,6.3%,0.93%
Fc1ccc2[nH]c(-c3cccc(-c4ccc(CNCc5ccccc5)cc4)c3)nc2c1,7.37%,9.95%,4.2%
CC(C)CC(=O)Nc1cc(=O)[nH]c2nc(-c3ccccc3)nn12,3.45%,3.9%,4.09%
CC(C)CCCC(C)(C)NC[C@@H](O)[C@H](Cc1ccccc1)NC(=O)c1cccc(OCC2CC2)c1,1.19%,1.25%,1.85%
CC[C@H]1CN(Cc2cccc(O)c2)CC[C@H]1CCCc1ccnc2ccc(O)cc12,4.31%,4.23%,3.98%
CC1CCCCC1N(C)C1CCN(CCCNC(=O)C=Cc2cccc(C(F)(F)F)c2)CC1 (stereo not given),4.22%,2.29%,1.79%
CCOc1cc2ncnc(Nc3ccc(OCc4ccccc4OC)c(OC)c3)c2cc1OCC,5.01%,2.81%,0.35%
O=C(Nc1ccc(OC2CCN(Cc3ccc(F)cc3)C2)cc1)c1ccco1 (stereo not given),2.22%,2.86%,3.15%
S=C(NN=Cc1ccccn1)NC1CC2C=CC1C2 (stereo not given),10%,13.6%,-1.49%
COC(=O)c1cc2cccc(NC[C@@H](C)NC[C@H](O)c3cccc(Cl)c3)c2[nH]1,-0.1%,1.58%,1.28%
CN(C)CCNC(=O)c1ccc(-c2ccc3c(Nc4ccccc4)c(C(N)=O)cnc3c2)cc1,1.31%,1.74%,2.36%
COc1ccc(-c2cc3nc4c(c(NCCCn5ccnc5)n3n2)CCCC4)cc1,1.31%,1.92%,2.25%
Clc1ccc(-c2cc3c(NCc4ccncc4)nccc3s2)cc1,6.24%,4.38%,2.2%
